# The supplement of paper PMC7156485
# Where a name gives a salt, the structure may show the parent alone. ± gives the standard deviation of the averaged measurements.
# Experiments:
# Settings in all cases: concentration: 10 µM; 24 h
# HCC1569 [1] = experiment: cell number relative to DMSO (% of DMSO); higher = more cells (less growth inhibition / toxicity)
# In short: (§1)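 H1.0 nuclear intensity or cell number is stated as percent of the plate control, based on the median of replicates, and HCC1569 values were smoothed for positional effects. These came from HCC1569 and TDF cells treated with compounds at 10 µM for 24 h at 37 °C in triplicate, then fixed in 3.7% formaldehyde and stained with a rabbit anti-H1.0 antibody, an AlexaFluor 647 secondary and DAPI.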
# TDF [2] = experiment: as above
# In short: as §1
# TDF [3] = experiment: H1.0 immunofluorescence intensity relative to DMSO (% of DMSO); higher = stronger H1.0 induction, active = 120 or more
# In short: as §1
# HCC1569 [4] = experiment: H1.0 immunofluorescence intensity relative to DMSO (% of DMSO); higher = stronger H1.0 induction, active = 140 or more
# In short: as §1
# 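Wherever H1.0 immunofluorescence intensity relative to DMSO is given: TDF is a line of transformed human dermal fibroblasts of mesenchymal origin.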
# 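Wherever cell number relative to DMSO is given: TDF denotes transformed human dermal fibroblasts of mesenchymal origin.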
SMILES,cell number (HCC1569 [1]),cell number (TDF [2]),H1.0 immunofluorescence intensity (TDF [3]),H1.0 immunofluorescence intensity (HCC1569 [4])
O=c1cc(-c2cccc3c2Sc2ccccc2S3)oc(N2CCOCC2)c1,83.2,97.9,94.5 (inactive),145 (active)
CCC=CCC=CCC=CCC=CCC=CCCCCCC(=O)O [Docosapentaenoic acid],100.4 ± 0.68,97.7 ± 1.7,101 (inactive),103 (inactive)
"O=C(O)c1cc(=O)c2c(Cl)cc(Cl)cc2[nH]1 [5,7-Dichlorokynurenic acid]",102,98.6,95.2 (inactive),95.9 (inactive)
CCCCCC=CCC=CCC=CC=CC1CCCC(=O)O1 (racemic),106,97,98.2 (inactive),103 (inactive)
"c1ccc2c(-c3ccncc3)c[nH]c2c1 [Rho Kinase Inhibitor III, Rockout]",105,106,86.9 (inactive),118 (inactive)
CC(C)NCC(O)c1cc(O)cc(O)c1.CC(C)NCC(O)c1cc(O)cc(O)c1.O=S(=O)(O)O (stereo unspecified) [Metaproterenol hemisulfate],102,106,92.1 (inactive),93.4 (inactive)
C=C1C(=CC=C2CCCC3(C)C2CCC3C(C)CCCC(C)C)CC(O)CC1O (stereo unspecified) [Alfacalcidol],100,101,96.5 (inactive),101 (inactive)
O=C(Nc1ccc(S(=O)(=O)Nc2nccs2)cc1)C(c1ccccc1)c1ccccc1,93.6,105,86 (inactive),108 (inactive)
CC1(C)CCC2(C(=O)O)CCC3(C)C(=CCC4C5(C)CCC(O)C(C)(C)C5CCC43C)C2C1 (stereo unspecified) [Oleanolic acid],101,91.6,101 (inactive),89.8 (inactive)
O=C1OC(=O)C2C3CCC(O3)C12 (stereo unspecified) [Norcantharidin],96,92.3,105 (inactive),103 (inactive)
COc1cc2c(c(OC)c1OC)-c1c(cc(OC)c(OC)c1OC)CC(C)C(C)C2 (stereo not drawn) [R(+)-Schisandrin A],105,103,91.6 (inactive),94.9 (inactive)
O=c1oc2c(O)c(O)cc3c(=O)oc4c(O)c(O)cc1c4c23 [Ellagic acid],102,106,102 (inactive),90.6 (inactive)
COc1cc(C(=O)OC2CC(C)=CCCC(C)=CC(O)C2C(C)C)ccc1O (stereo unspecified) [Tschimganidin],102,101,96.2 (inactive),86.8 (inactive)
COc1cc2ncnc(Nc3ccc(Oc4ccccc4)cc3)c2cc1OC [Src Kinase Inhibitor I],88.6,94.7,106 (inactive),147 (active)
Cl.Oc1ccc(C2CNCCc3c2cc(O)c(O)c3Cl)cc1 (stereo unspecified) [Fenoldopam.HCl],97.6,97.8,97 (inactive),121 (inactive)
C=CCCCCCCCCCCC(=O)O [12-Tridecenoic acid],99.7,91.7,106 (inactive),98.7 (inactive)
CC1CC2C3CCC4=CC(=O)C=CC4(C)C3(F)C(O)CC2(C)C1(O)C(=O)CO (stereo unspecified) [Betamethasone],97.2,106,75.2 (inactive),99.5 (inactive)
NS(=O)(=O)c1cc2c(cc1Cl)NC(C1CC3C=CC1C3)NS2(=O)=O (stereo unspecified) [Cyclothiazide],100,105,111 (inactive),99.5 (inactive)
CC(CN1c2ccccc2Sc2ccccc21)N(C)C.Cl (stereo unspecified) [Promethazine hydrochloride],105,96.9,109 (inactive),106 (inactive)
CCOC(=O)C1=CC2(CC)CCCN3CCc4c(n1c1ccccc41)C32 (stereo unspecified) [Vinpocetine],101 ± 3,106 ± 5.3,93.2 (inactive),98.8 (inactive)
"N[C@@H](Cc1ccc(O)c(O)c1)C(=O)O [L-3,4-Dihydroxyphenylalanine]",100,105,89.7 (inactive),90 (inactive)
CCC(=C(c1ccccc1)c1ccc(OCCN(C)C)cc1)c1ccccc1.O=C(O)CC(O)(CC(=O)O)C(=O)O [Tamoxifen citrate],85.2,95.2,115 (inactive),146 (active)
Cc1c(OCC(F)(F)F)ccnc1CS(=O)c1nc2ccccc2[nH]1 (stereo unspecified) [Lansoprazole],96.3,108,90.1 (inactive),104 (inactive)
CC(C(O)c1ccc(O)cc1)N1CCC(Cc2ccccc2)CC1.CC(C(O)c1ccc(O)cc1)N1CCC(Cc2ccccc2)CC1.O=C(O)C(O)C(O)C(=O)O (stereo unspecified) [Ifenprodil tartrate],101,108,100 (inactive),96.7 (inactive)
CN1CCN(CC(=O)N2c3ccccc3C(=O)Nc3cccnc32)CC1.Cl.Cl [Pirenzepine dihydrochloride],107,121,97.4 (inactive),95.9 (inactive)

SMILES,cell number (HCC1569 [1]),cell number (TDF [2]),H1.0 immunofluorescence intensity (TDF [3]),H1.0 immunofluorescence intensity (HCC1569 [4])
CC(C)C(=O)Nc1ccc([N+](=O)[O-])c(C(F)(F)F)c1 [Flutamide],81.3 ± 22,66.1 ± 48,112 (inactive),135 (inactive)
CCCOC(=O)c1cc(O)c(O)c(O)c1 [N-Propyl gallate],89,91,100 (inactive),107 (inactive)
CCCCCCCCCCCCCCC(O)C(O)C(CO)NC(C)=O (stereo unspecified) [C2 Phytoceramide],79.1,86.5,110 (inactive),101 (inactive)
NC(N)=NCCCCN=C(N)N.O=S(=O)(O)O [Arcaine sulfate],104,107,89 (inactive),92.3 (inactive)
CCn1ccnc1CC1COc2ccccc2O1.Cl (stereo unspecified) [Imiloxan hydrochloride],103,105,88 (inactive),100 (inactive)
Cl.O=C1CC2(CCCC2)CC(=O)N1CCCCN1CCN(c2ncccn2)CC1 [Buspirone hydrochloride],97.6,96.8,94.3 (inactive),97 (inactive)
Cc1cc2c(OCC(CNC(C)(C)C)OC(=O)c3ccccc3)cccc2[nH]1 (stereo unspecified) [Bopindolol],98.1,89.5,99 (inactive),103 (inactive)
CC(C(O)c1ccc(O)cc1)N1CCC(Cc2ccccc2)CC1 (stereo unspecified) [Ifenprodil tartrate],104,102,94.5 (inactive),98.5 (inactive)
C=CC1CN2CCC1CC2C(O)c1ccnc2ccc(OC)cc12.C=CC1CN2CCC1CC2C(O)c1ccnc2ccc(OC)cc12.O=S(=O)(O)O (stereo unspecified) [Quinidine sulfate],99,99.9,95.4 (inactive),112 (inactive)
CC(C)NCC(O)COc1cccc2[nH]ccc12 (stereo unspecified) [Pindolol],98 ± 3.1,94.3 ± 2.5,98.8 (inactive),110 (inactive)
COc1ccccc1N1CCN(CCN(C(=O)C2CCCCC2)c2ccccn2)CC1.O=C(O)C=CC(=O)O,104,102,101 (inactive),100 (inactive)
CCC1(c2ccccc2)C(=O)NCNC1=O [Primidone],102,97.2,98 (inactive),102 (inactive)
Cc1cc(Nc2cc(N3CCN(C)CC3)nc(Sc3ccc(NC(=O)C4CC4)cc3)n2)n[nH]1 [Tozasertib],70.4,46.5,99.2 (inactive),156 (active)
CCCCCCCCC=CCCCCCCCC(=O)OCC(CO)OC(C)=O (stereo unspecified) [1-Oleoyl-2-acetyl-glycerol],98.9,106,89.4 (inactive),106 (inactive)
O=C([O-])c1cc2cc(Cc3cccnc3)ccc2o1.[Na+] [Furegrelate sodium],102,102,88.5 (inactive),93.7 (inactive)
O=C1[N-]C(=O)C(c2ccccc2)(c2ccccc2)N1.[Na+] [Phenytoin sodium],99.9,111,99.8 (inactive),103 (inactive)
CS(=O)(=O)c1ccc(C(O)C(COC(=O)CN)NC(=O)C(Cl)Cl)cc1 (stereo unspecified) [Thiamphenicol glycinate],105,96.1,98.4 (inactive),106 (inactive)
"CCCCCCN(CCCCCC)C(=O)Cc1c(-c2ccc(F)cc2)[nH]c2ccccc12 [N,N-Dihexyl-2-(4-fluorophenyl)indole-3-acetamide]",95.6,102,93.3 (inactive),94.3 (inactive)
O=C(NC(NC(=S)Nc1ccc(F)c([N+](=O)[O-])c1)C(Cl)(Cl)Cl)C(c1ccccc1)c1ccccc1 (stereo unspecified) [ATM/ATR Kinase Inhibitor],62.4,64.5,112 (inactive),179 (active)
CC(COc1ccc(C=Cc2ccccc2)cc1)[N+](C)(C)C.[I-] (stereo unspecified),95.6,84.6,107 (inactive),110 (inactive)
CN1c2cc3c(cc2N=C(c2ccc(C(=O)O)cc2)c2ccccc21)C(C)(C)CCC3(C)C,77,88.5,93.8 (inactive),112 (inactive)
NC(=O)c1cccc(-c2cccc(OC(=O)NC3CCCCC3)c2)c1,97.3,97.5,105 (inactive),124 (inactive)
CC(=O)Nc1nnc(S(N)(=O)=O)s1 [Acetazolamide],104,106,86.9 (inactive),83.3 (inactive)
"CCCCCCCCCCCC=CC(C)(C)C=CCCCC(=O)O [7,7-Dimethyleicosadienoic acid]",105 ± 6.3,99.5 ± 3.4,99 (inactive),95.5 (inactive)
